From the supplement of paper PMC11417369 come the findings set out here.

The full ranking holds about 25,000 sequences; the median of “ln(normalized median fluorescence intensity)” is about 9.7, and the highest 2% start at about 11. What follows is part of a selection rich in the highest values, with near analogues and random picks from the rest.

The subject of the assay is PfAP2-HC AP2 domain (GST-tagged). In words: gcPBM binding intensity (ln(normalized median fluorescence intensity)); higher = stronger DNA binding. Summed up:
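Using an Agilent 4 × 180k array, primer-extended double-stranded 36-bp intergenic genomic probes and negative controls were exposed for 1 h to GST-fused P. falciparum DNA-binding domains expressed in E. coli. Binding was carried out in 1× PBS with 1% milk, 0.2 mg/ml BSA, 0.5% salmon testes DNA and 0.03% Triton X-100, and protein was detected with Alexa488 anti-GST antibody and a 488 nm scan. Binding intensity is the highest Masliner-normalised natural-log median intensity across replicate spots of either probe orientation.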
“AAAAAAAATAAACACACACACATACCCATAAATATA [CACACA_site5980]”: the “gcPBM binding intensity (ln)” value was 10.4.
Under “TATGAAAAAATATATACACACATAATAAAGGTATAT [CACACA_site3737]” stands 9.9; under “AGTATACACAAACACACACACACAAAAAAAAAAAAA [CACACA_site8036]”, 10.7; under “CATATATTTTGAAACACACACATATATAATATACAT [CACACA_site1158]”, 10.4.
Under “ACAAATAAATAAATATGTACTTAATTATATAATTGA [XGTACX_site5626]” stands 9.5; under “TGATAATAAGCATACACACACACACTAGAAAAAAAA [CACACA_site4558]”, 11.5.
As for “AATAAATTTAGACACACACACACATATAAATAAATA [CACACA_site6531]”, the figure is 11.1; as for “TTTTCTTGTAAATTACGTACGAATGTGTAGAGAAAT [XGTACX_site1339]”, 9.47.
Regarding “ATAATGTAAAATAAATGTACGCAATATATAAAAAAT [XGTACX_site5747]”, the “gcPBM binding intensity (ln)” value was 10.1.
Under “TACCTATACAGACACACACACACACGCCCACAAAAA [CACACA_site6375]” stands 11.1.
As for “TTTTTTTTTTTTTTTTTTTGATTCTTATAAAAATTT [GTGCAC_negctrl_site240]”, the figure is 8.56; as for “ATAGAAATATATATATGTACATATAGATAAATCTAT [XGTACX_site7833]”, 9.75; as for “TACCAAAATAGACACACACACAAAATATGTAAATAT [CACACA_site6963]”, 11.
As for “CTCCATATGAAACACACACACAAATGAAAAAAATAT [CACACA_site3018]”, the figure is 11; as for “AATACATACAGACACACACACACATATATATATATA [CACACA_site3558]”, 11.5; as for “ATTTACATAAATTGCATATATCGATGTAAATAAATA [CACACA_negctrl_site1150]”, 9.5.
In the case of “TTTCCTTACCCTTTCCTGGTGTAGAAATTATACTCT [TGCATGCA_negctrl_site116]”, the “gcPBM binding intensity (ln)” value was 9.61.
Under “AAAATTGAACCTGACAAGGTATTTTATTATTTATTA [TGCATGCA_negctrl_site181]” stands 9.44; under “AATAGATATATAAATACACACAAACATACCTATATA [CACACA_site7823]”, 10.6.
Under “TAAAAACCAAAGAAAAGTACAAATTTAAATGAGAAA [XGTACX_site7450]” stands 9.83; under “AAAATACACCAACACACACACATATATATATATATT [CACACA_site4149]”, 10.3; under “AAAAAATAAAAAAAAACACACACATACAAGCATATA [CACACA_site8451]”, 11.1.
Turning to “AATACACGCAAACACACACACACACCCACATATATA [CACACA_site638]”, the “gcPBM binding intensity (ln)” value is 10.8.
“ATTTATTTATGTATTTGTACGTATATATTTATGCAT [XGTACX_site5218]”: the “gcPBM binding intensity (ln)” value came out at 9.83.
As for “TTTTTTATATATGTGTGTGTGTGTGTGTCAAGTTTA [GTGCAC_negctrl_site460]”, the figure is 11.1.
As for “AAATAAAACAGACACACACACACATACACAAAAAAA [CACACA_site7753]”, the figure is 10.9; as for “TATACACGCGGACACACACACACACGCAAAAAAAAA [CACACA_site6377]”, 10.5; as for “ATACTAAAGAAACACACACACATATATATATAGAAT [CACACA_site100]”, 10.9.
As for “CATATACATACACATACACACATACAGACATACACA [CACACA_site6919]”, the figure is 10.2; as for “AAACTTGACGAACACACACACACATATATAAAAAAA [CACACA_site6494]”, 11.5.
For the sequence “CAATCAAATAGACACACACACACCTAAACATAAAAG [CACACA_site7322]”, the “gcPBM binding intensity (ln)” value worked out at 11.1.
Regarding “TATTTATTTATTTATGCATGCATGAATAATTTTTAC [TGCATGCA_site31]”, the “gcPBM binding intensity (ln)” value amounted to 9.62.
Under “AAAAATTTGGCATACACACACACACCCACACCCACA [CACACA_site587]” stands 10.4; under “TTATAATTATATACATGTACATATAATACATATATA [XGTACX_site8904]”, 9.46.
As for “AAAAAAAACACGCGCACACACACACCCACAGACACA [CACACA_site5253]”, the figure is 10.7.
As for “AATAGCTAGCTGTGCACACAAACATATTTTCCAAAT [CACACA_site880]”, the figure is 9.91; as for “TAAGAAATAAATAGTACACACATAGACACAGACACA [CACACA_site4934]”, 10.6.
Regarding “TATTTATTAAAACACACACACACACCCACAAAATAA [CACACA_site241]”, the “gcPBM binding intensity (ln)” value stood at 10.5.
As for “ACAAAGTTTATAGAACGTACATACTTACACATATTT [XGTACX_site556]”, the figure is 9.73; as for “GAAAATTTATATTGCACACATAGGGAATAAAAAAAA [CACACA_site2146]”, 9.99.
Under “AGAAAGAAAGAATACACACACACATATATAAATATC [CACACA_site7716]” stands 10.4.
As for “TAAAGTATTACAACCACACACACACCGATATATTAT [CACACA_site9382]”, the figure is 10.8; as for “CATACACAAGAAAATTCACACACACCCATATATATA [CACACA_site9288]”, 11.3.
Consider “ATCTTATATTATCACACACACACGCACAAAACAGAA [CACACA_site1463]”, for which the “gcPBM binding intensity (ln)” value worked out at 10.3.
Under “TGAATATTTCTATATACACACATATATATATATATA [CACACA_site3451]” stands 9.74; under “AAGAATTATTTTTTATGTACTTATATGTCAATTTTC [XGTACX_site6676]”, 9.68.
As for “ATTTGGCATGGACACACACACACACCGACAGACATA [CACACA_site4491]”, the figure is 11.4; as for “AAAAAAATTAGACACACACACACATATAAATATGTA [CACACA_site6618]”, 10.8.
As for “TTTAATAATATAATGTGTACTTAAAAATTTATATAT [XGTACX_site5821]”, the figure is 9.44.
Regarding “ATATAACATGGACACACACACATATATATATATTAT [CACACA_site6135]”, the “gcPBM binding intensity (ln)” value was determined as 10.4.
